Source: PubChem BioAssay AID1159580 (chemical genetic matrix, 2015)
Several values for one entry are separate records, joined by “and”; a condition that tells them apart may be missing. Equal entries are not always repeated. The whole screen tested about 5,500 compounds, of which about 2,000 (36%) were called active. Another 18% or so got no clear call; they are omitted. Cut-off read from the data, not from the text of the source: active = normalized growth mostly below about 0.91 (no sharp cut-off); inconclusive = no clear call, values can overlap the other calls; inactive = mostly above about 0.92. This is one part of the list.

Assay: chemical genetic growth profiling, strain panel (AID 1159580);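 note: tested at 20 µM; growth read once vehicle control cultures reached saturation at 30 °C; 1 = growth at the plate median or of vehicle wells; lower values mean less growth of the strain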
Settings: S. cerevisiae deletion strains, growth OD

Measured: normalized growth

CC(C)CC(N(C)C)C1(c2ccc(Cl)cc2)CCC1 (stereo unspecified)
inactive: locus YAL013W, strain DEP1, active compounds read low 1 | locus YAL021C, strain ccr4, active compounds read low 0.987 | locus YAL026C, strain drs2, active compounds read low 1.01 | locus YAL030W, strain snc1, active compounds read low 1.01 | locus YBL061C, strain skt5, active compounds read low 1 | locus YBR009C, strain hhf1, active compounds read low 1 | locus YBR021W, strain FUR4, active compounds read low 0.952 | locus YBR023C, strain chs3, active compounds read low 1.01 | locus YBR171W, strain sec66, active compounds read low 1.01 | locus YBR229C, strain ROT2, active compounds read low 0.999 | locus YBR231C, strain swc5, active compounds read low 1.02 | locus YBR279W, strain paf1, active compounds read low 1.01 | locus YCL011C, strain gbp2, active compounds read low 0.999 | locus YCL016C, strain dcc1, active compounds read low 0.994 | locus YCL029C, strain bik1, active compounds read low 1.02 | locus YCL069W, strain vba3, active compounds read low 1 | locus YCR088W, strain abp1, active compounds read low 1.02 | locus YDL005C, strain med2, active compounds read low 1.01 | locus YDL035C, strain GPR1, active compounds read low 1.02 | locus YDL040C, strain nat1, active compounds read low 0.999 | locus YDL074C, strain BRE1, active compounds read low 1 | locus YDL101C, strain DUN1, active compounds read low 1 | locus YDL134C, strain PPH21, active compounds read low 1.01 | locus YDL185W, strain tfp1, active compounds read low 1.01 | locus YDL192W, strain arf1, active compounds read low 1.02 | locus YDR001C, strain nth1, active compounds read low 0.994 | locus YDR069C, strain doa4, active compounds read low 1.03 | locus YDR101C, strain arx1, active compounds read low 1.01 | locus YDR137W, strain rgp1, active compounds read low 1.12 | locus YDR150W, strain NUM1, active compounds read low 1.01 | locus YDR159W, strain sac3, active compounds read low 0.994 | locus YDR162C, strain NBP2, active compounds read low 0.99 | locus YDR195W, strain ref2 1.04 | locus YDR297W, strain sur2, active compounds read low 1.01 | locus YDR318W, strain mcm21, active compounds read low 1.02 | locus YDR334W, strain swr1, active compounds read low 1.01 | locus YDR335W, strain msn5, active compounds read low 1 | locus YDR388W, active compounds read low 1.02 | locus YDR392W, strain spt3, active compounds read low 0.976 | locus YDR502C, strain sam2, active compounds read low 1.01 | locus YEL003W, strain gim4, active compounds read low 1 | locus YEL037C, strain rad23, active compounds read low 1.01 | locus YEL061C, strain CIN8 (second series), active compounds read low 1 | locus YEL061C, strain CIN8, active compounds read low 0.993 | locus YER015W, strain faa2, active compounds read low 0.982 | locus YER016W, strain bim1, active compounds read low 1 | locus YER110C, active compounds read low 1.01 | locus YER111C, strain swi4, active compounds read low 1.01 | locus YER155C, strain BEM2 (second series), active compounds read low 1.03 | locus YER155C, strain BEM2, active compounds read low 0.969 | locus YER167W, strain BCK2, active compounds read low 0.983 | locus YFR010W, strain ubp6, active compounds read low 1.02 | locus YGL078C, strain dbp3, active compounds read low 1 | locus YGL086W, strain mad1, active compounds read low 1.01 | locus YGL167C, strain pmr1, active compounds read low 0.997 | locus YGL173C, strain kem1, active compounds read low 1 | locus YGL227W, strain vid30, active compounds read low 1.01 | locus YGL240W, strain doc1, active compounds read low 1.03 | locus YGL248W, strain PDE1, active compounds read low 0.999 | locus YGL253W, strain hxk2, active compounds read low 1 | locus YGR078C, strain PAC10, active compounds read low 1.01 | locus YGR135W, strain pre9, active compounds read low 1.02 | locus YGR229C, strain SMI1, active compounds read low 0.986 | locus YGR252W, strain gcn5, active compounds read low 1.03 | locus YHR013C, strain ard1, active compounds read low 1.02 | locus YHR027C, strain rpn1, active compounds read low 1 | locus YHR030C, strain SLT2, active compounds read low 1.01 and 1.02 | locus YHR079C, strain IRE1 (second series), active compounds read low 1.01 | locus YHR079C, strain IRE1, active compounds read low 1.01 | locus YHR094C, strain hxt1, active compounds read low 1.01 | locus YHR129C, strain ARP1, active compounds read low 1 | locus YHR142W, strain chs7, active compounds read low 1 | locus YHR200W, strain rpn10, active compounds read low 1.02 | locus YIL066C, strain RNR3, active compounds read low 0.997 | locus YIL073C, strain SPO22, active compounds read low 1.02 | locus YIL125W, strain kgd1, active compounds read low 1 | locus YIR030C, strain dcg1, active compounds read low 1.01 | locus YJL092W, strain hpr5, active compounds read low 1 | locus YJL095W, strain BCK1 (second series), active compounds read low 1 | locus YJL095W, strain BCK1, active compounds read low 1.01 and 0.998 | locus YJL115W, strain asf1, active compounds read low 1.02 | locus YJL129C, strain trk1, active compounds read low 1.03 | locus YJL134W, strain LCB3, active compounds read low 1 | locus YJL154C, strain vps35, active compounds read low 1.01 | locus YJL164C, strain tpk1, active compounds read low 0.995 | locus YJL166W, strain qcr8, active compounds read low 1.02 | locus YJL168C, strain set2, active compounds read low 1.01 | locus YJL187C, strain SWE1 (second series), active compounds read low 1.01 | locus YJL187C, strain SWE1, active compounds read low 1.01 | locus YJR043C, strain POL32, active compounds read low 0.999 | locus YJR066W, strain TOR1, active compounds read low 0.961
